These results are taken from PubChem BioAssay (NCI).

What all share (experiment): NCI-60 one-dose screen, 48 h (100 = growth as untreated, 0 = no growth, -100 = all killed)
Holding throughout (details): 10 µM unless noted

Experiment [1] concerns HCT-15 colon.
Experiment [2] deals with HT29 colon.
Experiment [3] deals with SNB-75 CNS.
The test system of experiment [4] is SNB-19 CNS.
For experiment [5], the system named is U251 CNS.
Experiment [6] relates to PC-3 prostate.
Experiment [7] deals with SK-MEL-5 melanoma.
In experiment [8] the test system is UACC-62 melanoma.
Experiment [9] deals with LOX IMVI melanoma.
The test system of experiment [10] is SK-MEL-28 melanoma.
The test system of experiment [11] is SK-MEL-2 melanoma.
Experiment [12] deals with EKVX NSCLC.
Experiment [13] relates to SN12C renal.
The test system of experiment [14] is UO-31 renal.
Experiment [15] concerns TK-10 renal.
Experiment [16] has as its system ACHN renal.
Experiment [17] relates to CAKI-1 renal.
The test system of experiment [18] is A498 renal.
For experiment [19], the system named is CCRF-CEM leukemia.
Experiment [20] deals with MOLT-4 leukemia.

The panel holds about 83,000 compounds, 20% with a hit somewhere; the sample as a whole holds those more often.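 Treatment: one concentration, 48 hours, 96-well format. Scoring: percent growth, with anything below 10 considered active.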 Unmarked numbers belong to inactive results. Calls of active or inactive are those of the source.

On to `CCOC(=O)C1=C(CC(O)c2ccc(OC)cc2OC)NC(=O)NC1c1ccccc1` (stereo not given), for which the growth in experiment [1] was 110%; in experiment [2], 100%; in experiment [3], 87.3%; in [4], 99.8%; in experiment [5], 106%; in [6], 95.3%. The growth in experiment [7] is 95.5%; in experiment [8], 89.8%; in [9], 94.5%; in experiment [10], 115%; in experiment [11], 120%; in [12], 105%. Further, the growth in experiment [13] was 105%; in [14] it was 95.8%; in [15] it was 120%; in experiment [16] it was 109%; in experiment [17], 92.2%; in [18], 122%. Further, the growth in experiment [19] was 95.3%; in experiment [20] it was 17.2%.
As to `COCCn1cc(-c2nc(-c3cn(CCOC)c4ncccc34)cs2)c2cc(F)ccc21`, the growth in experiment [1] is 17.8%; in experiment [2] it was 57.6%; in experiment [3] it was 77.4%; in experiment [4], 90.4%; in [5] it was 69.8%; in experiment [6], 39.2%. In addition, the growth in [7] was 14.4%; in experiment [8], 61.8%; in [9], 64.3%; in experiment [10], 91%; in experiment [11], 73.8%; in experiment [12], 23.2%. The growth in experiment [13] is 82.3%; in experiment [14] it was 68.3%; in [15], 28.2%; in experiment [16] it was 76.7%; in experiment [17], 86.4%; in [18], 73.3%. Besides, the growth is 72.5% in experiment [19] and 68.9% in experiment [20].
As to `COc1cccc(-c2cn3nc(-c4cn(C)c5ccccc45)sc3n2)c1`, the growth in [1] was 73.7%; in experiment [2], 91.1%; in experiment [3] it was 83.1%; in experiment [4], 91.7%; in experiment [5] it was 97.7%; in [6], 94.7%. Further, the growth in experiment [7] was 84.2%; in experiment [8], 77.9%; in experiment [9] it was 97.6%; in experiment [10], 95.1%; in experiment [11], 102%; in [12], 85.9%. Moreover, the growth in experiment [13] was 92%; in experiment [14] it was 71.7%; in experiment [15], 105%; in experiment [16] it was 104%; in [17] it was 82.6%; in experiment [18], 87.5%. The growth in experiment [19] was 92%; in experiment [20], 87.5%.
Take `O=C(/C=C/c1ccccc1)c1cccc2ccccc12`: the growth in experiment [1] is 26.5%; in experiment [2] it was 3.24% (active); in experiment [3], 17.4%; in [4], 56.7%; in experiment [5], 29.6%; in experiment [6] it was 45.2%. The growth is 59.2% in [7]; 36.1% in [8]; 57.8% in experiment [9]; 68.3% in [10]; 5.16% (active) in [11]; 65.1% in experiment [12]. Moreover, the growth in experiment [13] was 46.3%; in experiment [14] it was 46.9%; in experiment [15] it was 22.5%; in experiment [16], 43.1%; in experiment [17] it was 40.7%; in [18] it was 50.1%. In addition, the growth in [19] was 3.83% (active); in experiment [20], 6.46% (active).
Take `CCN(CC)CCOc1ccc2c(-c3ccccc3)c(-c3ccc(OC)cc3)c(=O)oc2c1`: the growth is 11.4% in experiment [1]; 17% in [2]; 82.6% in experiment [3]; 69% in experiment [4]; 44.4% in experiment [5]; 65.4% in experiment [6]. Besides, the growth in experiment [7] is 25.9%; in [8], -15% (active); in experiment [9], 29.3%; in [10] it was 43.1%; in experiment [11], 51.6%; in experiment [12] it was 83.9%. The growth was 68.5% in [13]; 62.6% in [14]; 75.9% in [15]; 75.3% in experiment [16]; 71.9% in experiment [17]; 70.2% in experiment [18]. The growth in [19] was 75.3%; in [20], 35.4%.
Consider `CCOC(=O)c1nnn(-c2no[n+]([O-])c2-c2ccc(OC)cc2)c1COc1cccc2cccnc12`, for which the growth in experiment [1] was 22.2%; in experiment [2], 3.79% (active); in experiment [3], 73.1%; in experiment [4] it was 25.2%; in [5], 14.9%; in experiment [6], 34.2%. In addition, the growth in [7] is -22.4% (active); in experiment [8], 8.44% (active); in [9], -43.1% (active); in experiment [10] it was 58.2%; in [11] it was 3.57% (active); in experiment [12] it was 44.8%. Further, the growth was 3.95% (active) in [13]; 34.3% in experiment [14]; 33.2% in [15]; 21.8% in experiment [16]; 24.1% in experiment [17]; 103% in experiment [18]. The growth in experiment [19] is 4.84% (active); in experiment [20], 10%.
Turning to `COC(=O)c1ccc2cc(OC)c(OC)cc2c1`, the growth in [1] was 100%; in [2] it was 90.7%; in experiment [3], 97.8%; in experiment [4] it was 99.5%; in experiment [5], 95.7%; in experiment [6], 92.1%. For the same compound, the growth was 108% in experiment [7]; 104% in experiment [8]; 109% in experiment [9]; 102% in experiment [10]; 134% in experiment [11]; 84.8% in experiment [12]. Also, the growth is 104% in [13]; 100% in [14]; 103% in experiment [15]; 106% in experiment [16]; 91.6% in experiment [17]; 75.4% in experiment [18]. Also, the growth was 91% in experiment [19] and 85.8% in experiment [20].
